HTR5A ag ctr = HTR5A agonists in luminescence cell assay, primary screen, counter-screen for OPRM1-OPRD1 heterodimer agonist project, full-deck HTS; 5-hydroxytryptamine receptor 5A (Homo sapiens), P47898; cell-based; activation, % at 9.3 µM; 0.61% of 340,000 active; AID 504692, 2011; in the data active = activation mostly above about 9.5%, no sharp cut-off; inactive = mostly below about 7.6%;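 note: 0% = cells with vehicle only and 100% = reference agonist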
Target sequence (P47898 whole entry, looked up): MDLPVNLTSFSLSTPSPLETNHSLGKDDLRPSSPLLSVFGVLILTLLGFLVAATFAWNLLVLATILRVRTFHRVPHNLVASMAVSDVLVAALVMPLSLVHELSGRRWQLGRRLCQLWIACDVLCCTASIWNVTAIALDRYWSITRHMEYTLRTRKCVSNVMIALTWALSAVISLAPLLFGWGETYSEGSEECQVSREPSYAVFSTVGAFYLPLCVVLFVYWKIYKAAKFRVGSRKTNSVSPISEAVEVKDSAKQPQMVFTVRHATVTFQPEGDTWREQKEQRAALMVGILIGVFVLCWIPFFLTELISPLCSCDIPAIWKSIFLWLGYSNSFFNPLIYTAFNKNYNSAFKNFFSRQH
OPRM1-OPRD1 ag = agonists of OPRM1-OPRD1 heterodimerization, primary screen, cell-based, luminescence; activation, % at 9.3 µM; cells; 0.3% of 340,000 active; Mu-type opioid receptor (Homo sapiens) + Delta-type opioid receptor (Homo sapiens), …;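 note: 0% = vehicle-treated cells and 100% = reference agonist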
MsrA inh = bovine MsrA enzyme inhibitors, primary screen, biochemical, absorbance, HTS | Methionine sulfoxide reductase A (Bos taurus) | purified bovine MsrA, absorbance read-out | inhibition, % at 15.5 µM | 0.75% of 360,000 active | AID 651718, 2012; in the data active = inhibition above about 4.5%;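 note: 0% = vehicle wells with enzyme and 100% = reference inhibitor wells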
MsrA act = bovine MsrA enzyme activators, primary screen, biochemical, absorbance, HTS; Methionine sulfoxide reductase A (Bos taurus); purified bovine MsrA, absorbance read-out; activation, % at 10.6 µM; 0.3% of 360,000 active; AID 602163, 2012; in the data active = activation above about 7.5%;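 note: 0% = vehicle and 100% = reference activator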
HTR5A inv ctr = HTR5A inverse agonists in luminescence cell assay, primary screen, counter-screen for OPRM1-OPRD1 heterodimer inverse agonist project, full-deck HTS; inhibition, % at 9.3 µM; 0.083% of 340,000 active; AID 504634, 2011; 5-hydroxytryptamine receptor 5A (Homo sapiens), P47898; HTR5A cell line, inverse agonism; in the data active = inhibition mostly above about 23%, no sharp cut-off; inactive = mostly below about 18%;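 note: 0% = cells with DMSO and 100% = no-cell wells with DMSO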
OPRM1-OPRD1 inv = inverse agonists of MOR-DOR heterodimerization, primary screen, cell-based, luminescence; cell-based MOR-DOR heterodimer luminescence, inverse agonism; inhibition, % at 9.3 µM; 0.21% of 340,000 active; AID 504357, 2011; in the data active = inhibition above about 22%, passing the limit was not always enough;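 note: 0% = cells with DMSO and 100% = wells without cells with DMSO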
MOR-DOR ag conf = agonists of MOR-DOR heterodimerization, confirmation, cell-based, luminescence. 45% of 830 active. shares compounds with OPRM1-OPRD1 ag. activation, % at 9.3 µM. cells, luminescence complementation;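 note: 0% = vehicle-treated cells and 100% = reference agonist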
HTR5A ag ctr2 = HTR5A agonists in cells, counter-screen for OPRM1-OPRD1 heterodimer agonist project, cell-based, luminescence; shares compounds with OPRM1-OPRD1 ag; HTR5A agonist counterscreen; activation, % at 9.3 µM; 8% of 830 active; AID 504905, 2011; in the data active = activation above about 17%;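 note: 0% = vehicle-treated cells and 100% = reference agonist response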
Starred values were filed as active, the others as inactive; i = inactive; / = no result shown. Sampled rows, rich in hits. Any-hit rate of the full collection: about 1.9%. Cut-off read from the data, not from the text of the source, unless noted: active = activation above about 18%; inactive = the rest.

SMILES | HTR5A ag ctr | OPRM1-OPRD1 ag | MsrA inh | MsrA act | HTR5A inv ctr | OPRM1-OPRD1 inv | MOR-DOR ag conf | HTR5A ag ctr2
C/C(=N\NS(=O)(=O)c1ccc([N+](=O)[O-])cc1)c1ccc(NC(=O)c2ccco2)cc1 | 7 | 0 | 4.6* | -4 | -20 | -1 | / | /
CC(=O)n1cc(/C=N/NC(=O)c2ccccc2O)c2ccccc21 | -2 | -2 | 3 | -1 | 7 | 9 | / | /
Cc1cc(C=C(C#N)C#N)c(C)n1-c1ccccc1 | -1 | -1 | -1 | -3 | -20 | 5 | / | /
Cc1cccc(C(=O)NNC(=O)c2cc3cc4ccccc4nc3s2)c1 | 2 | 22* | 2 | -13 | -5 | -94 | 5 | 16
Cc1ccc(N2CCN(c3ccc(NCc4nc5ccccc5n4C)cc3)CC2)cc1 | -3 | 283* | 0 | -4 | 9 | i | 46* | 30*
COc1cccc(-c2cc(NC=O)c3ncc(-c4cccc(C(=O)NCCN(C)C)c4)n3c2)c1 | / | / | -1 | -4 | / | / | / | /
CN1CCN(c2ccc(NC(=O)c3ccc(-c4ccc(Cl)cc4)o3)cc2)CC1 | 9 | 306* | 0 | 1 | -31 | i | 20* | -2
Cn1c(CN2CCN(c3cccc(Cl)c3)CC2)nc2ccccc21 | 3 | 29* | -1 | -12 | 11 | -141 | 124* | 2
CCCN(CCC)c1cc(=O)nc2ccccn12 | / | / | 0 | / | / | / | / | /
COc1cccc(C(=O)N[C@H](C(=O)N2CCC[C@H]2C(=O)NCCc2ccccc2Cl)c2ccccc2)c1 | / | / | -1 | / | / | / | / | /
C=CC[C@@H](CC(=O)N(CCO)Cc1ccccc1)C(=O)N[C@@H](COC(=O)[C@@H](CC=C)CC(=O)OC(C)(C)C)Cc1c[nH]c2ccccc12 | 9 | 29* | 1 | -9 | -54 | -131 | 2 | -3
CCN(Cc1ccccc1)S(=O)(=O)c1ccc(C(=O)N(CCCN(C)C)c2nc3c(F)cccc3s2)cc1 | -1 | 144* | -1 | -3 | -6 | i | 26* | 3
CCN(Cc1ccccc1)C(c1ccccn1)c1nnnn1C1CCCCC1 (stereo not given) | -2 | 1 | -1 | 0 | -7 | -8 | / | /
COc1ccc(Cn2cc(CN3CCc4onc(-c5ccc(Br)cc5)c4C3=O)nn2)cc1 | / | / | 0 | / | / | / | / | /
Cn1c(CNc2ccc(Cl)cc2)nc2ccccc21 | 2 | 0 | -2 | -1 | -14 | -1 | / | /
Cc1ccc(Cn2c(=N)n(CC(O)COc3ccccc3)c3ccccc32)cc1 (stereo not given) | -5 | 24* | -1 | 1 | 8 | -140 | 61* | 2
C[C@@H]1ON(C)[C@H]2C[C@H]3c4[nH]c5c(-c6ccc(F)cc6)cccc5c4CCN3C(=O)[C@@H]12 | / | / | -1 | / | / | / | / | /
COc1cc2c3nnc(-c4ccc(F)cc4)c-3cn(Cc3ccccc3F)c2cc1OC | 6 | 19* | 1 | -9 | -22 | -97 | 28* | 6
N/C(=N\OC(=O)c1ccc(Cl)cc1)c1ccccn1 | 4 | 1 | -1 | -2 | -10 | -7 | / | /
CCOc1cc(C2c3c(oc4ccccc4c3=O)C(=O)N2c2nccs2)ccc1O (stereo not given) | -4 | 24* | 0 | -2 | -32 | -125 | 1 | 2
Cc1ccccc1N1CC(O)(c2ccccc2)[N+]2=C1SCC2 (stereo not given) | -4 | 218* | 2 | -2 | 9 | i | 223* | 1
Cc1cc(/C=C2\SC(=Nc3ccc(F)cc3)NC2=O)c(C)n1-c1ccc(S(N)(=O)=O)cc1 | 4 | 125* | 2 | 0 | -12 | i | 24* | 3
COc1ccccc1N1CCN(C(=O)c2noc(C)c2[N+](=O)[O-])CC1 | 9 | -1 | -1 | -13 | 8 | 6 | / | /
OC(CNCCC(c1ccccc1)c1ccccc1)COc1ccccc1 (stereo not given) | 0 | 22* | -1 | 1 | -48 | -105 | 38* | 6
CN1OC[C@@H]2CN[C@H](c3ccc(-n4ccnc4)cc3)C[C@@H]21 | / | / | -1 | / | / | / | / | /
SMILES | HTR5A ag ctr | OPRM1-OPRD1 ag | MsrA inh | MsrA act | HTR5A inv ctr | OPRM1-OPRD1 inv | MOR-DOR ag conf | HTR5A ag ctr2
COC(=O)C1=C(C)N(Cc2cccc(C(F)(F)F)c2)C(=NCc2ccc(OC)cc2)NC1c1ccccc1C(F)(F)F (stereo not given) | / | / | 0 | / | / | / | / | /
Cc1cc(NC(=O)CSc2nnc(-c3c[nH]c4ccccc34)n2-c2ccc(Cl)cc2)no1 | 13* | 21* | 1 | -1 | -28 | -112 | / | /
CN(C)CCN1CCN(C2CN(Cc3cn(Cc4ccc(F)cc4)nn3)S(=O)(=O)C2)CC1 (stereo not given) | / | / | 0 | -2 | / | / | / | /
COC(=O)[C@H](Cc1ccccc1)NC(=O)[C@H]1O[C@@H](n2cnc3c(=O)[nH]c(N)nc32)[C@H](O)[C@@H]1O | / | / | 2 | / | / | / | / | /
COc1ccc(C2Nc3ccccc3C(=O)N2c2ccc(F)cc2)cc1CSc1ccccn1 (stereo not given) | -4 | 38* | 0 | -15 | 10 | -226 | 46* | 3
COC(=O)C1CCN(C(=O)COC(=O)c2cc([N+](=O)[O-])ccc2N2CCOCC2)CC1 | 5 | -3 | 3 | -4 | 18 | 13 | / | /
COc1ccc(C2CC(=O)C(c3cccc(OC)c3)=CN2Cc2ccccc2)cc1 (stereo not given) | / | / | -1 | / | / | / | / | /
CN(C)C(CNC(=S)Nc1ccccc1)c1cccnc1 (stereo not given) | 8 | 108* | 1 | -5 | -28 | i | 103* | 1
O=C(NC1CC1)c1ccc(NS(=O)(=O)c2ccccc2)cc1 | 3 | -2 | 1 | -2 | -20 | 11 | / | /
CN1CCN(c2ccc(NC(=O)c3ccc(-c4cccc([N+](=O)[O-])c4)o3)cc2)CC1 | -4 | 100* | 1 | -3 | 9 | i | 93* | 5

Bioassay records: PubChem BioAssay, The Scripps Research Institute Molecular Screening Center
